In the supplement of paper PMC10338343:
± gives the standard deviation.

What follows are sequences tested on MILI (PIWIL2) piRISC loaded with L1MC piRNA (26 nt) (assay: pre-steady-state target cleavage rate (min^-1); guide: L1MC piRNA 5'p-UAACUAAAUACUAUGCAAGCUGUAGG; MIWI and MILI are mouse PIWI proteins and EfPiwi is from a freshwater sponge; tags in brackets are library labels; higher = faster piRNA-guided slicing of the target). Conditions: auxiliary factor: 500 nM mouse GTSF1.
Method in brief: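 The pre-steady-state cleavage rate was derived from a burst-and-steady-state fit of Cleave-'n-Seq data. For these assays, 1 nM active affinity-purified piRISC loaded with a single synthetic guide was mixed with […] a transcribed, DNA-blocked target RNA library in HEPES–potassium acetate buffer at 33 °C, with or without 500 nM GTSF1 partner protein, for 0–8 or 0–960 min. Sequencing counts of uncleaved targets were normalised to depth and to weakly complementary targets, and k3 was capped at 0.0001 min^-1 after three trials were pooled.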
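Note: 1 nM active piRISC with 0.1 nM target library at 33 °C single turnover.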

Sequence	pre-steady-state target cleavage rate
UCCUGGAUGUCGAUCAUAGUAUUUAGUUA	0.017 ± 0.006
UCCUGGAUCAGCUUGCAUAGAUUUUAGAAA	0.00651 ± 0.0043
UCCUGGAUGUCCUUGUCAUAGUAUUUAGUUA	0.0189 ± 0.009
UCCUGCUACUGCUUGCAUAGUAUUUACUUA	0.082 ± 0.014
UCCUCCUACAGCUUGCUAAGUAUUUAGAAA	0.0796 ± 0.016
UCCUGCUACAGCUUGCAUAGUAUAAUGAAA	0.0499 ± 0.018
UCCUGGAUCAGCUUGCAUAGUUUUUUCAAA	0.00833 ± 0.0048
UCCUGGAUCAGCUUGCAUAGUAUAAUGUAA	0.0214 ± 0.0079
UCCUGGAUGUCGAUGCAUUGUAUUUAGUUA	0.0091 ± 0.0037
UCCUGGAUGUCCUUGGAUAGUAUUUACUUA	0.014 ± 0.005
UCCUGGAUGAGCUUGCAUAGAAUUUUGUUA	0.0139 ± 0.0063
UCCUGGAUCAGCUUGCAAUCUAUUUAGUAA	0.0108 ± 0.0043
UCCUGGAUCAGCUUGCAUAGAAUUUACUUA	0.021 ± 0.0075
UCCUGGAUGUCGAUGCAUAGUAAUAAGUUA	0.00446 ± 0.0033
UCCUGGAUGUGCUUGGAUAGUAUUUAGUAA	0.117 ± 0.021
UCCUGGAUGUGCUUGCAUACUAAUUAGUUA	0.00944 ± 0.0038
UCCUGGAACAGGUUGCAUAGUAUUUACUUA	0.0532 ± 0.012

Sequence	pre-steady-state target cleavage rate
UCCUGGAUGUCGUUGCAUAGUAUUUACGUUA	0.231 ± 0.064
UCCUGGAUGAGCUUCCAUUGUAUUUAGUUA	0.0518 ± 0.016
UCCUGGAUGUGCUUGCAUAGAAUUAAGUUA	0.00431 ± 0.003
UCCUGGUACAGCUUGGAUACUAUUUAGUUA	0.153 ± 0.059
UCCUGGAUGUCCUUGGUUAGUAUUUAGUAA	0.0915 ± 0.022
UCCUGGAUCAGCUUGCAUAGUAAAUUCAAA	0.0136 ± 0.0055
UCCUCCUACAGCUACCAUAGUAUUUACAAA	0.0179 ± 0.008
UCCUCCUACAGCUUGCUAAGUAUUUUCAAA	0.0625 ± 0.017
UCCUGGAACAGCUUGCAUUGUAUUUACAAA	0.00788 ± 0.0043
UCCUGGAUGUCGAAGCAUAGUAUUUAUUUA	0.0073 ± 0.0034
UCCUGGAUGACGUUGCAUAGUAUUUACAAA	0.0104 ± 0.0057
UCCUGGAUGUCCUUGCUAUGUAUUUAGUAA	0.00762 ± 0.0042
UCCUGGAACAGCUUGCAUACUAUAUAGUUA	0.0332 ± 0.0099
UCCUGCUACAGCAAGCAUAGUAUUUAGAAA	0.217 ± 0.052
UCCUGGUACAGCUUGCAAAGUAUAUAGUUA	0.0931 ± 0.016
UCCUGGAACAGCUUGCAAAGUAUUUACAAA	0.0328 ± 0.01
